# Screening results from PubChem.
# CYP2C9 activ: human CYP2C9 activators, primary screen, biochemical, luminescence | actives 1.4% (n = 96,000) | activation factor at 5 µM | recombinant CYP2C9, luciferin-H conversion; active compounds read high; factor 1 = untreated enzyme, 0 = blocked;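 active = activation factor of 2 or more for CYP2C9 at a 5 µM dose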
# Target sequence (P11712 whole entry, looked up): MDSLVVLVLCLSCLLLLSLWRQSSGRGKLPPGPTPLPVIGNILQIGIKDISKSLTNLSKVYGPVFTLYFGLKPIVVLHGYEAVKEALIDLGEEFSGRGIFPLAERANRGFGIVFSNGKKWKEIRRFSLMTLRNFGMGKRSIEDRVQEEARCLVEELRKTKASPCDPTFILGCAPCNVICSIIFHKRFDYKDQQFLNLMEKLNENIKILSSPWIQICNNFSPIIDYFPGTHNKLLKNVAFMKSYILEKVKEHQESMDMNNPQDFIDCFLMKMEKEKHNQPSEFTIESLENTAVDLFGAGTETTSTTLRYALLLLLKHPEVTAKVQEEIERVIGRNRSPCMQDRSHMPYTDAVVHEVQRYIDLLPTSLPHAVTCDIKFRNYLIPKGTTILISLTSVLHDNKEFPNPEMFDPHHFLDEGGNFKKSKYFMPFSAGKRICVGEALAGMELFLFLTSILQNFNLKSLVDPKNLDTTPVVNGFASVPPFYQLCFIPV
# CYP2C9 inhib: blockers of cytochrome P450 2C9 activity – biochemical, luminescence, ADME assay, primary screen. P11712. inhibition, % at 5 µM. actives 20% (n = 96,000). CYP2C9 Supersomes, luciferin-H conversion. AID 777, 2007;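 active = blocking of liver enzyme CYP2C9 beyond about 50% at 5 µM, limit read from the data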
# Cav3 T inh: Cav3.2 calcium influx blockers – cell-based, Fluo-4 calcium fluorescence, FDSS, MLSMR library, primary screen | Voltage-dependent T-type calcium channel subunit alpha-1H (Homo sapiens), O95180 | Cav3.2-expressing cells; active compounds read low | B-score at 10 µM | actives 4% (n = 100,000) | AID 449739, 2010;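 active = single-dose well whose peak fluorescence ratio is a statistical outlier from its plate by either plate-standardised score or position-corrected B-score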
# CYP2C19 inhib: blockers of cytochrome P450 2C19 activity – biochemical, luminescence, ADME assay, primary screen; P33261; CYP2C19 Supersomes, luciferin-H EGE luminescence, 30 min; inhibition, % at 5 µM; actives 21% (n = 96,000); AID 778, 2007;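 active = CYP2C19 inhibition above a set limit at 5 µM in the primary screen, cut at about 50% in these data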
# Pyk2 oligo antag: antagonists of Pyk2 self-association, primary screen, Q293 cells, FERM NanoBiT luminescence, HTS; z-score (the deposit names both 25 µM and 10 µM); Protein-tyrosine kinase 2-beta (Homo sapiens), Q14289; AID 1347419, 2020; active compounds read low; actives 0.83% (n = 99,000);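 active = Z-score of -3 or lower, scaled per plate to the spread of control and sample wells; inactive = z-score above -3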;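 also: negative z-score means lost luminescence so less FERM oligomerization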
# CYP2C19 activ: human CYP2C19 activators, primary screen, biochemical, luminescence. recombinant CYP2C19, luciferin-H EGE luminescence; active compounds read high; 0 = fully inhibited enzyme, 1 = untreated enzyme. activation factor at 5 µM. Cytochrome P450 2C19 (Homo sapiens), P33261. 96,000 tested, under 10 active. AID 1025, 2008;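 active = activation factor of at least 2 at 5 µM in the primary screen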
# Hits are given with their value; 0 = inactive; - = no result shown. Shown are actives, neighbours in structure and some others; about 27% of the full set was active somewhere.
SMILES,CYP2C9 activ,CYP2C9 inhib,Cav3 T inh,CYP2C19 inhib,Pyk2 oligo antag,CYP2C19 activ
O=C(COC(=O)C1c2ccccc2Oc2ccccc21)NC1CCS(=O)(=O)C1 (centres undefined),0,0,0,0,0,0
CC(C(=O)NCc1ccc2c(c1)OCO2)N1c2cccc3cccc(c23)S1(=O)=O (centres undefined),2.7,0,-5.1,82,0,0
CC1CCN(c2ccc(NC(=O)c3cccnc3)cc2)CC1,0,72,0,0,0,0
CCC(C)(C)n1nnnc1CN1CCC(c2nc3ccc(C)cc3[nH]2)CC1,0,66,0,0,0,0
CC/C(=N\n1nnnc1Nc1ccccc1)c1ccccc1,-,-,-5.7,-,0,-
C=CCn1c(SCC(=O)NC(=O)NC2CCCC2)nnc1C1CCCCC1,-,-,0,-,0,-
COc1ccc(C2/C=C\CN(Cc3ccco3)CC(=O)N2Cc2ccc(F)cc2)cc1 (centres undefined),-,-,0,-,-,-
Cn1c(=O)n(C)c2cc([N+](=O)[O-])c(N3CCN(S(=O)(=O)c4ccc5ccccc5c4)CC3)cc21,0,0,0,73,0,0
Cn1c(/C=N/n2cnnc2)nc2ccccc21,0,0,0,0,0,0
O=c1[nH]c2cc3c(cc2cc1CN(CC1CCCO1)S(=O)(=O)c1ccc(Cl)cc1)OCCO3 (centres undefined),0,0,0,0,0,0
Nc1cc(-c2ccccc2)nn1S(=O)(=O)c1ccc(F)cc1,0,97,-7.2,100,-,0
c1ccc(CNc2nc3ccccc3[nH]2)cc1,0,0,0,0,0,0
Cc1ccc(CSCC(=O)N/N=C/c2sccc2C)cc1,0,0,-4.9,83.2,0,0
CC1Cc2ccccc2N1C(=O)c1cnc2sccn2c1=O (centres undefined),0,0,0,0,-,0
CCCCn1c(=NC(=O)c2ccc3c(c2)OCO3)c(C#N)cc2c(=O)n3cccc(C)c3nc21,0,57,0,0,0,0
O=C(CSc1ccc2c(c1)OCCO2)NC(=O)NC1CCCC1,0,71.8,0,94.5,0,0
COc1ccc(C(C)=O)cc1COC(=O)c1cc(C)oc1C,0,66,0,61,0,0
CCCCC1CC(CSc2ncn[nH]2)OC1=O (centres undefined),0,0,0,80,0,0
Cc1nc(SCC(=O)c2ccc(F)cc2)n[nH]1,0,71,0,58,0,0
Cc1ccc(S(=O)(=O)Nc2cc(C(C)C)c(O)cc2C)cc1,0,0,0,84,0,0
O=S(=O)(Cc1ccccc1)N1CCN(C/C=C/c2ccccc2)CC1,0,0,0,0,0,0
Cc1noc(C)c1S(=O)(=O)N1CCC(C(=O)NC2CCN(Cc3ccccc3)CC2)CC1,0,0,0,0,0,0
CCc1nnc(NC(=O)CSc2nc3c(c(=O)n2C)SC(C)C3)s1 (centres undefined),0,0,0,0,-,0
CCOCCCNC(=O)C(C)NS(=O)(=O)c1ccc(C)cc1 (centres undefined),0,0,0,0,0,0
Cc1cc(C(=O)O)c(CCCN)s1,0,0,0,0,0,0
SMILES,CYP2C9 activ,CYP2C9 inhib,Cav3 T inh,CYP2C19 inhib,Pyk2 oligo antag,CYP2C19 activ
O=C(Cn1cnc2ccccc21)N/N=C/c1ccccc1[N+](=O)[O-],-,-,-,-,0,-
O=C(c1ccccc1)N1CCc2ccccc21,0,0,0,0,0,0
O=C(NC(=S)NCc1ccccc1)c1ccccc1F,0,0,0,0,0,0
CCCn1c(SCC(=O)Nc2sc(C)c(C)c2C#N)nnc1C(C)C,0,0,0,75,0,0
COC(=O)c1sccc1NC(=O)c1sccc1C,-,-,0,-,0,-
CN(C)c1nc(OCCNC(=O)Nc2ccccc2)nc(N2CCOCC2)n1,0,80.0,0,53.2,0,0
CCOC(=O)CSc1nc2ccccc2c(=O)n1CCC(=O)NCCc1ccc(OC)c(OC)c1,0,65,0,60,0,0
S=c1nn[nH]n1C12CC3CC(CC(C3)C1)C2,0,0,0,0,0,0
